In PubChem BioAssay (NCI):
About 79,000 compounds went through this panel and 15% of them were active in at least one assay; those are over-represented in the sample as a whole. A number with no mark means an inactive call. Cut-off read from the data, not from the text of the source: active = growth inhibition above about 70%; inactive = the rest.

Assay: NCI Yeast Anticancer Drug Screen. Data for the mec2-1 strain (AID 157)
Settings: S. cerevisiae mec2-1 strain, at 50.0 µM, stronger effect = higher value
Outline: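 Mutant yeast (mec2-1) grown with compound; growth inhibition relative to vehicle control reported.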

| Structure (SMILES) | growth inhibition |
| --- | --- |
| CC(C)(N=NC(C)(C)C(=O)NCCO)C(=O)NCCO | -6.65% |
| COc1ccc(OC)c(/C=C/c2ccc(NC(=O)C(Cl)(Cl)Cl)cc2)c1 | -3.8% |
| NC1=C(O)C(=O)C(c2ccccc2)O1 (stereo not drawn) | -12.2% |
| O=C(O)C(=O)Cc1ccccc1 | -14.2% |
| Br/C=C\Br | 0.15% |
| COc1ccc2c(c1O)-c1c(OC)c(OC)cc3c1[C@H](C2)[N+](C)(C)CC3 | -12.2% |
| Cc1ccccc1N(C(=O)C(=O)O)c1ccccc1C | 7.75% |
| CC(C)(C)NC(=O)NCc1ccccc1Cl | -8.1% |
| c1csc(-c2nccc3ccccc23)c1 | 2.3% |
| CC(/C=N\NC(=S)SCc1ccccc1)=N/N=C(N)N | 50.2% |
| O=C(O)COc1cc(-c2ccccc2)nc2ccc(F)cc12 | 16.6% |
| C/C(=C/C(C)O)c1ccccc1 (stereo not drawn) | -3.85% |
| CC1(C)N=C(N)N=C(N)N1CCCCc1ccccc1 | -41.9% |
| ClCCCCCCCCCCl | -17.4% |
| COc1cccc(/C=N/N(C)c2c([N+](=O)[O-])cc(C(F)(F)F)cc2[N+](=O)[O-])c1O | -17.3% |
| NC(CCCOS(=O)(=O)O)Cc1ccc2ccccc2c1 (stereo not drawn) | 9.35% |
| O=C(NNC(=O)c1ccc(Cl)cc1Cl)c1ccccc1 | 0.2% |
| O=C(OCC1OC(OCc2ccccc2)C(OC(=O)c2ccccc2)C1OC(=O)c1ccccc1)c1ccccc1 (stereo not drawn) | -6.1% |
